Data taken from the supplement of paper PMC4166925.
± gives the standard deviation of the averaged measurements. The full ranking holds about 33,000 sequences; the median of “E-score (dimensionless, -0.5 to 0.5)” is about -0.046, and the highest 2% start at about 0.36. For the sample, the highest values were picked, then their nearest neighbours and some sequences at random.

The sequences below were run on T1, SpTbr T-box DNA-binding domain (GST fusion) (assay: PBM E-score of 8-mer (E-score (dimensionless, -0.5 to 0.5)); Tbr is Tbrain of the sea star Patiria miniata (Pm) or the sea urchin Strongylocentrotus purpuratus (Sp); higher = stronger binding preference). Settings: the construct has about 5 more residues each side.
T1 sequence: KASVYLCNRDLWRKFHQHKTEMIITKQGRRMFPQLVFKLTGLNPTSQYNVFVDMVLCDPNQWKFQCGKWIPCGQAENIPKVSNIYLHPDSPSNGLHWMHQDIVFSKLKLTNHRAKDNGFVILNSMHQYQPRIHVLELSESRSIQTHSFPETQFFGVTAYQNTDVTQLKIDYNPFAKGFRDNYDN
Description: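 Universal protein-binding microarray (Agilent AMADID 016060, 60-bp probes with a 35-bp variable region) incubated with 200 nM GST-fused Strongylocentrotus purpuratus Tbr T-box DNA-binding domain (residues 362-554) in PBS pH 7.5. Scored for every ungapped 8-mer (given with its reverse complement) as E-score (range -0.5 to 0.5; >0.45 counts as bound) and Z-score of median probe intensity. Two replicate arrays (datasets 1 and 2).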
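Note: protein at 200 nM in PBS on universal double-stranded arrays.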

Row | Sequence | PBM E-score of 8-mer
1 | CGTGACAG | 0.217 ± 0.019
2 | AGCGTCAA | 0.317 ± 0.0075
3 | GCAGCCCC | -0.15 ± 0.027
4 | CCTCGTTC | 0.0141 ± 0.013
5 | CACACCGC | 0.332 ± 0.037
6 | GGTGTCAC | 0.475 ± 0.0052
7 | CCACCTGC | 0.269 ± 0.0095
8 | CTCGCAAG | 0.204 ± 0.032
9 | CCGACAAC | 0.159 ± 0.048
10 | GTTTCAAA | -0.327 ± 0.079
11 | GATCCTCA | 0.11 ± 0.055
12 | ATGGGCAG | -0.0503 ± 0.058
13 | AACGCATA | 0.0089 ± 0.0093
14 | GCAATACA | -0.0823 ± 0.031
15 | CATCACAC | 0.451 ± 0.0075
16 | ACGTATGC | 0.0191 ± 0.0035
17 | ACACTTAC | 0.4 ± 0.024
18 | AGGTGTGC | 0.445 ± 0.014
19 | CCCACTCG | 0.05 ± 0.13
20 | GGGTGACA | 0.4258 ± 0.0018
21 | CAACACTA | 0.264 ± 0.025
22 | CACAGGTG | 0.453 ± 0.005

Row | Sequence | PBM E-score of 8-mer
23 | CTAGGTTA | -0.16 ± 0.08
24 | AAGCGCGA | 0.369 ± 0.007
25 | CACACAAG | 0.179 ± 0.038
26 | AGTGTGTA | 0.229 ± 0.018
27 | CGTTTCCA | 0.0866 ± 0.0024
28 | ATCGACAC | 0.389 ± 0.013
29 | CATCGCGC | 0.259 ± 0.032
30 | ATCTGTAG | -0.206 ± 0.018
31 | TCACCTGA | 0.3337 ± 0.0032
32 | AGGTGTAA | 0.475 ± 0.011
33 | AGAGTGAT | 0.231 ± 0.039
34 | ATTCCCAA | -0.227 ± 0.012
35 | AATGCTGT | -0.0262 ± 0.063
36 | AGGAAACT | -0.0834 ± 0.015
37 | AAATGGTA | -0.152 ± 0.041
38 | CAGCGTGG | -0.111 ± 0.012
39 | CACACACC | 0.454 ± 0.013
40 | GGCACCCC | 0.22 ± 0.003
41 | ACAGAACA | -0.0577 ± 0.043
42 | CAGTAACC | 0.048 ± 0.029
43 | AGGTGTTG | 0.482 ± 0.0055
44 | CGTCAAAG | 0.228 ± 0.028

Row | Sequence | PBM E-score of 8-mer
45 | CAAGCACC | 0.0313 ± 0.011
46 | CATCTCAC | 0.308 ± 0.006
47 | TACCTTGA | 0.01 ± 0.065
48 | CTCCACAC | 0.37 ± 0.0083
49 | CAGAGATC | -0.204 ± 0.022
50 | CGCGTTTA | 0.0979 ± 0.059
51 | AACTTTCG | 0.00917 ± 0.0092
52 | AGTCCTTG | -0.0449 ± 0.074
53 | AGGGTGTC | 0.401 ± 0.015
54 | AAGGGCCA | -0.259 ± 0.0051
55 | AGTGTGTG | 0.36 ± 0.023
56 | CGTTAACG | 0.372 ± 0.0041
57 | GGGTGATA | 0.253 ± 0.0088
58 | CCCCTCCG | 0.119 ± 0.066
59 | CAGCGCAG | -0.14 ± 0.069
60 | CCCACCAC | -0.00552 ± 0.018
61 | ATCACATA | 0.251 ± 0.055
62 | AGCTGTCA | 0.382 ± 0.022
63 | CCAGGTGC | 0.3516 ± 0.00069
64 | GTGTGACA | 0.457 ± 0.0047
65 | CGGCGCCC | 0.0161 ± 0.043
66 | AAAGTGTA | 0.112 ± 0.073

Row | Sequence | PBM E-score of 8-mer
67 | AAGTTAAA | 0.0719 ± 0.053
68 | TACTTCGA | -0.0694 ± 0.013
69 | AAGTGACC | 0.233 ± 0.041
70 | GCAGCCAC | 0.126 ± 0.026
71 | CAAGGTCC | -0.257 ± 0.041
72 | CCTCCATC | -0.0262 ± 0.042
73 | CCTAGCAC | 0.257 ± 0.016
74 | GTGGTGCA | 0.0312 ± 0.0088
75 | AGTGCGGA | 0.257 ± 0.023
76 | AGCAGATA | -0.195 ± 0.043
77 | CGGTGTCA | 0.398 ± 0.02
78 | CAGAATGC | 0.0116 ± 0.023
79 | AATGAGGA | -0.334 ± 0.058
80 | CCGAGACG | -0.121 ± 0.015
81 | ACAAAACA | 0.0943 ± 0.064
82 | ATGCCCGC | 0.031 ± 0.012
83 | AATCGCGA | 0.3847 ± 0.00013
84 | AGGCGCAT | -0.182 ± 0.024
85 | AAGCCCGG | -0.24 ± 0.028
86 | AAGTGCGT | 0.203 ± 0.018
